# In all, about 360,000 compounds went through this assay and about 10,000 (2.8%) were called active. Roughly 4% stayed inconclusive and do not appear here. Shown is part of a subset that was picked to be rich in actives. Unmarked numbers belong to inactive results. Calls come from the whole dose curve; as a rule, active = well fitted inhibition curve with a large enough effect; inconclusive = small, poorly fitted or top-dose-only effect; inactive = flat fitted curve, though single readings scatter.
# Target: Serine/threonine-protein kinase PLK1 (Homo sapiens) (UniProt P53350)
# Sequence (P53350 whole entry, looked up, the tested form may be a part): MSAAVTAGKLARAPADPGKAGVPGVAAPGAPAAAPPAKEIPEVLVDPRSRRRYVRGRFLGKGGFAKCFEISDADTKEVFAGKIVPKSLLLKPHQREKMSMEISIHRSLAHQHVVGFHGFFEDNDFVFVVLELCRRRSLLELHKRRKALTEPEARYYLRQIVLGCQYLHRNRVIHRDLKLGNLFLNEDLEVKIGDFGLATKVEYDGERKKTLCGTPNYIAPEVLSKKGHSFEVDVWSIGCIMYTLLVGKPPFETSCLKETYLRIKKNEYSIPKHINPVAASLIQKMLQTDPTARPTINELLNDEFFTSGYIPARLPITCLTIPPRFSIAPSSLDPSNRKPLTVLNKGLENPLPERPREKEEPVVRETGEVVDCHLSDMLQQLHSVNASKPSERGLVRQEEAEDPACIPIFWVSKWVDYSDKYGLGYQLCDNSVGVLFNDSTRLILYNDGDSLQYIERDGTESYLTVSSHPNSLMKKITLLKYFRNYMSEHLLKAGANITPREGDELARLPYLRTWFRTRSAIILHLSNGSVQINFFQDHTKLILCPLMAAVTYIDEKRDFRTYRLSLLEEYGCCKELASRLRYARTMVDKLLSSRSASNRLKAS
# Test: qHTS for Inhibitors of PLK1-PDB (polo-like kinase 1 - polo-box domain): Primary Screen; note: nearly all actives have a fitted effect of over 65% in size; for max response, negative = inhibition: series mostly up to about 57 µM
# Conditions: Plk1 PBD binding of FITC phosphopeptide, fluorescence polarization
# % is set by controls: 0 for no effect and ±100 for the full control effect; potency is the fitted concentration of half-maximal effect.
Compound,Potency,"max response, negative = inhibition [%]"
CC1(C)OC(=O)C2=C(C[C@@H](C3CC3)O[C@H]2CCc2cccc(Cl)c2)O1,,4.74
CC1(C(=O)Nc2cccc3cccnc23)CCN1C(=O)CCC1CCCC1 (stereo not given),,0.774
COC(=O)[C@@]1(Cc2ccc(OC)cc2)[C@H]2c3cc(C(=O)N4CCCC4)n(Cc4ccc(OC(F)(F)F)cc4)c3C[C@H]2CN1C(=O)c1ccccc1,,4.68
COC(=O)c1ccccc1N=Nc1c(C)[nH][nH]c1=O,23.8 µM (active),
COC(=O)c1c(NC(C)=O)sc(C(=O)Nc2ccccc2OC)c1C,21.2 µM (active),
C=CCOc1cccc(C2C(C(=O)c3ccc(C)o3)=C(O)C(=O)N2CCN2CCOCC2)c1 (stereo not given),,-19.4
Cc1sc2ncn(CC(=O)NCCN(C)C)c(=O)c2c1S(=O)(=O)N1CCC(C)CC1,,-12.5
CCC1OC(C2CC2)CC2=C1C(=O)OC(C)(C)O2 (stereo not given),,-2.05
CCn1c(CSc2ncccn2)nnc1SCC(=O)N1c2ccccc2CC1C (stereo not given),,-13
C[C@H](CO)N1C[C@H](C)[C@H](CN(C)C(=O)Nc2ccc3c(c2)OCO3)Oc2ncc(Br)cc2C1=O,,-14.4
COC(=O)C[C@@H]1C=C[C@@H](NC(=O)c2ccc3c(c2)OCO3)[C@@H](CO)O1,,-2.88
COc1cc(OC)c(C(=S)N2CCCC2)cc1OC,11.9 µM (active),
COc1ccc(CNC(=O)C(C)n2nc(C)c3c(C)n(-c4ccccc4)nc3c2=O)c(OC)c1 (stereo not given),26.7 µM (active),
Nc1nc(SCC(=O)Nc2ccc(Cl)cc2C(F)(F)F)n[nH]1,,-8.67
CC1=C(C(=O)N2CCOCC2)CC(CC(=O)NCCN2CCOCC2)C(=O)N1CCC1=CCCCC1 (stereo not given),,1.89
CCCS(=O)(=O)NC(=O)C1(C)CCN(C(=O)c2sccc2C)C1 (stereo not given),,-7.96
COc1ccc(C(=O)Nc2ccc(F)cc2F)cc1,,-1.72
COc1ccc([C@H]2C[C@@H](n3cc(COC(=O)c4ccccc4)nn3)[C@H](O)CN2C(=O)c2cccs2)cc1,,-9.99
CCCCCCNC(=O)O[C@H]1CN(C(=O)OC(C)C)N(C(=O)OC(C)C)[C@@H]2CN(S(=O)(=O)c3ccc(C)cc3)C[C@]12O,,-12.5
COc1ccc([C@H]2N[C@]3(CCCN(CC4CCCCC4)C3=O)[C@H]3C(=O)N(C)C(=O)[C@@H]23)cc1,,-7.68
CC(=O)c1cccc(-c2cnc3c(NC=O)cc(-c4cccc(C(=O)N(C)C)c4)cn23)c1,,-7.52
COC(=O)c1ccc(NC(=O)C23CC4CC(C2)CC(n2cnc(Cl)n2)(C4)C3)cc1,23.8 µM (active),
Cc1nc2c(C(=O)NCc3ccc4c(c3)OCO4)c[nH]n2c(=O)c1Cc1ccccc1F,21.2 µM (active),

Compound,Potency,"max response, negative = inhibition [%]"
CC(C)c1ccc(NC(=S)NNc2ccc(Cl)c(C(=O)O)c2)cc1,23.8 µM (active),
COC(=O)c1ccc(N2CCOCC2)c(NC(=O)c2ccc3c(c2)OCCO3)c1,,0.435
O=S(=O)(NC1CCCCC1N1CCCCC1)c1ccc(Cl)cc1 (stereo not given),,3.73
O=C(CN1C(=O)C2C3C=CC(C3)C2C1=O)Nc1nc(-c2ccccn2)cs1 (stereo not given),,-7.14
COc1ccc(NS(=O)(=O)c2ccc(Oc3c(C#N)cccc3C#N)cc2)cc1,,-0.548
O=C(NCCO)c1cccc(-c2cccc3nccn23)c1,,-13.3
N#CC1=C(N)Oc2[nH]c(=S)[nH]c(=O)c2C12C(=O)Nc1ccccc12 (stereo not given),2.67 µM (active),
CCCn1c(C)cc(C(=O)COC(=O)c2c(C)nn(-c3ccccc3)c2C)c1C,,0.347
CCc1ccccc1N(CC(=O)NCC1CCCO1)C(=O)CCC(=O)Nc1nccs1 (stereo not given),21.2 µM (active),
CCOC(=O)c1c(N)sc2c1CCCC2=O,,-6.68
Cc1ccc(/C=C2\CCn3c2nc2cc(C(=O)O)ccc2c3=O)c(C)c1,,-12.7
N#CCCN1CCN(S(=O)(=O)c2ccc(S(=O)(=O)N3CCCC3)cc2)CC1,,-6.31
CC(C)(C(=O)N1CCC1(C)C(=O)NS(=O)(=O)c1ccc(Br)cc1)c1ccccc1 (stereo not given),,-7.26
Cc1ccccc1S(=O)(=O)NC(=O)C1(C)CCN1C(=O)C1(c2ccccc2)CCCC1 (stereo not given),,2.57
CC1CC(C)CN(C(=O)C2CC(=O)N(c3ccc(F)cc3)C2)C1 (stereo not given),,-7.49
CSc1ncccc1C(=O)N1CCCC(Nc2ccc(F)c(F)c2)C1 (stereo not given),,-2.74
O=C(Nc1ccccc1-c1nnn(CC(=O)N2CCN(c3ccccc3)CC2)n1)c1cccs1,,-6.64
N#Cc1cc([N+](=O)[O-])ccc1Oc1cccc(/C=N/NC(=O)c2ccc(Cl)cc2)c1,,0.641
CCOC(=O)[C@]12CCCC=C1N(CCC1=CCCCC1)C(=O)[C@H](CC(=O)N1CCSCC1)C2,,1.28
CC(C)NC(=O)C1(C)CCCCN1Cc1cccc(C(F)(F)F)c1 (stereo not given),,-6.04
O=C(Cn1cnc2ccccc2c1=O)Nc1cccc(S(=O)(=O)N2CCCCC2)c1,26.7 µM (active),
Cc1ccc(S(=O)(=O)N2[C@@H](Cc3ccccc3)CO[C@H]2CC(=O)OCc2ccccc2)cc1,,0.144
CCOC(=O)c1ccccc1CN1C(=O)c2ccccc2S1(=O)=O,,-6.41

Compound,Potency,"max response, negative = inhibition [%]"
CC(=O)NC(c1ccccc1)c1nc(-c2cccc(C(C)C)c2)cs1 (stereo not given),,4.75
Cc1cc(C)c2cc(C#N)c(N3CCNCC3)nc2c1,,-8.16
CC(C)(O)C#Cc1ccc(CNC[C@H]2O[C@@H](n3cnc4c(=O)[nH]c(N)nc43)[C@H](O)[C@@H]2O)s1,,0.0305
CC1CN(C(=O)c2cccc(NS(=O)(=O)c3ccc(Br)cc3)c2)CC(C)O1 (stereo not given),,-2.62
CCOC(=O)N1CCN(CC(=O)c2c(C)[nH]c3ccccc23)CC1,3.77 µM (active),
Cc1sc2ccccc2c1CNC[C@H]1O[C@@H](n2ccc(=O)[nH]c2=O)[C@H](O)[C@@H]1O,,2.69
CSc1ccc(CN2CCC2(C)C(=O)Nc2ccc(C)c(O)c2)cc1 (stereo not given),,4.93
O=C(Nc1ccccc1-c1ccccc1)c1cccs1,4.23 µM (active),
COCCNC(=O)C1(C)CCCN(Cc2cccc(F)c2)C1 (stereo not given),,-4.61
CCN1C(=O)[C@@H]2[C@@H]3CN(S(=O)(=O)c4ccccc4C)[C@@H](c4ccc(Cl)cc4)[C@@H]3C(=O)C[C@@H]2C1=O,,-4.29
Fc1ccc(/C=N/n2c(COc3ccccc3)n[nH]c2=S)cc1,23.8 µM (active),
O=C(C1=C(O)C(=O)N(c2ncccn2)C1c1cccs1)c1ccco1 (stereo not given),,-18.5
O=S1(=O)CC(N2CCN(CCO)CC2)CN1Cc1cn(Cc2ccc(Cl)cc2)nn1 (stereo not given),,-4.51
COc1cc2nnn(-c3ccncc3)c2cc1OC,,-2.85
CCOC(=O)c1c(NC(=O)C2(C)Cc3ccccc3C(=O)O2)sc2c1CCCC2 (stereo not given),23.8 µM (active),
Cc1cc(C)nc(SCc2nnc(SCC(=O)Nc3ncc(C)s3)n2Cc2ccco2)n1,,-1.22
CC1CC(=O)N(CC(=O)Nc2cccc(Cl)c2)c2ccccc2S1(=O)=O (stereo not given),,-2.47
CN1OC[C@@H]2CN(C(=O)c3ccc(-c4ccccc4)cc3)[C@H](c3ccc(-c4cccc(F)c4)cc3)C[C@@H]21,,-8.48
CCOC(=O)c1cccc(NC(=O)CN(c2ccc(C)cc2)S(=O)(=O)c2c(C)noc2C)c1,,-3.68
COc1ccnc2c1c(=O)n(Cc1cccc(F)c1)c(=O)n2C,,-8.75
CCn1c(C(C)NC(=O)c2ccc(C)cc2)n[nH]c1=S (stereo not given),,-15.1
CCn1c(SCC(=O)Nc2nc(C)cs2)nnc1C(C)NC(=O)c1ccccc1 (stereo not given),29.9 µM (active),
Cc1cccc(OCC(=O)Nc2ccc(NC(=O)c3ccco3)c(C)c2)c1,,-7.98

Compound,Potency,"max response, negative = inhibition [%]"
COC(=O)c1ccc(CN2C(=O)C(Cc3ccccc3)ON=C2c2ncccc2C)o1 (stereo not given),,5.05
COc1ccc([C@H]2N[C@]3(CCCN(Cc4ccco4)C3=O)[C@H]3C(=O)N(C)C(=O)[C@@H]23)cc1,,-10.5
OC(c1ccccc1)c1nc(-c2cnc3ccccc3c2)cs1 (stereo not given),,1.51
Cc1oc(-c2ccccc2Cl)[n+]([O-])c1C,,-3.14
CCN1CCN(C2CCCCC2NS(=O)(=O)c2ccc(Cl)cc2)CC1 (stereo not given),26.7 µM (active),
CC(C)C[C@@H](COCc1ccc(Cl)cc1)N1CCN(C(=O)c2ccc(Cl)cc2Cl)CCC1=O,,-7.05
NC(=O)CSc1nnc(-c2cccc(S(=O)(=O)N3CCOCC3)c2)o1,,-12.4
Cn1c(CNC(=O)c2ccco2)nnc1SCC(=O)N1CCN(c2ccccc2)CC1,,-4.04
CCOc1ccc(-c2cc(C(=O)N/N=C/c3ccc(O)cc3)c3ccccc3n2)cc1,,1.12
Cc1ccc(NC(=O)C2CCCN2S(=O)(=O)c2cccc3cccnc23)c(C)c1 (stereo not given),,-3.33
Cc1cccc(C)c1NC(=O)C(c1cccc2ccccc12)n1c(=O)c(-c2ccco2)nc2ccccc21 (stereo not given),,-15.3
COc1cccc(-n2nc(C(=O)N3CCN(Cc4ccccc4)CC3)c3ccccc3c2=O)c1,29.9 µM (active),
C=CCn1c(SCc2cccc(F)c2)nc2cc(C(=O)N3CCC(C(N)=O)CC3)ccc2c1=O,,-5.4
CN(C)CCCn1c(=O)n(Cc2ccccc2)c(=O)c2c3c(sc21)CCCCC3,,-1.79
O=C(NCCS(=O)(=O)N1CCN(c2ccccc2)CC1)c1ccco1,,-3.4
CN(C)S(=O)(=O)c1cccc(-c2nn(-c3ccccc3)cc2/C=C2\SC(=S)N(CC(=O)O)C2=O)c1,26.7 µM (active),
CCCCCn1nnnc1C1c2ccccc2C(=O)N1Cc1ccco1 (stereo not given),,-6.84
CCCCCc1c(-c2cccc(Br)c2)ncn1CCc1ccccc1OC,,-9.6
CC(=O)N1c2ccc(S(=O)(=O)N(C)CC(=O)N(C)Cc3ccccc3)cc2CC1C (stereo not given),,5.96
COc1ccc(C2CC(c3ccccc3)=NN2C(=O)COC(=O)COc2ccccc2)cc1 (stereo not given),,-2.07
Cc1ccnc(-n2sc3ccccc3c2=O)n1,3.77 µM (active),

# Reference: PubChem BioAssay AID720504 (National Center for Advancing Translational Sciences (NCATS), 2013)
